# Measurements published in PubChem BioAssay (NCI).
# This is part of a sample that, as a whole, favours compounds with a hit. Of some 79,000 tested, about 15% had one in any assay. A number with no mark means an inactive call. Activity calls are given as the source filed them. Cut-off read from the data, not from the text of the source: active = growth inhibition above about 70%; inactive = the rest.
# How the values were obtained:
# [1] = NCI Yeast Anticancer Drug Screen. Data for the rad50 strain (AID 155);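 note: 0% = growth of vehicle-only cultures of the same strain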; conditions: S. cerevisiae rad50 strain growth inhibition; at 50.0 µM; active compounds read high
# Summary of the method: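 A DNA repair-deficient yeast mutant serves as the test organism; compound-induced growth inhibition is calculated against vehicle-treated cells.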
# [2] = NCI Yeast Anticancer Drug Screen. Data for the mec2-1 strain (AID 157); conditions: S. cerevisiae mec2-1 strain, at 50.0 µM, active compounds read high
# Summary of the method: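 Compounds were applied to mec2-1 yeast cells. Their growth was then compared with that of vehicle-treated cultures to give growth inhibition.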
# [3] = NCI Yeast Anticancer Drug Screen. Data for the sgs1 mgt1 strain (AID 161);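 note: 0% = growth of cultures given vehicle only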; conditions: S. cerevisiae sgs1 mgt1 strain, at 50.0 µM, active compounds read high
# Summary of the method: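 Yeast cells carrying a defined DNA-repair defect were exposed to test compounds. Growth inhibition was measured relative to vehicle-treated controls.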
# [4] = NCI Yeast Anticancer Drug Screen. Data for the cln2 rad14 strain (AID 165);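 note: 0% = growth equal to vehicle treated cultures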; conditions: S. cerevisiae cln2 rad14 strain, at 50.0 µM, active compounds read high
# Summary of the method: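 Strain: cln2 rad14 yeast, altered in cell cycle control and DNA damage repair. Read-out: growth inhibition vs vehicle.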
# [5] = NCI Yeast Anticancer Drug Screen. Data for the bub3 strain (AID 167); conditions: S. cerevisiae bub3 mutant strain, at 50.0 µM, active compounds read high
# Summary of the method: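 Inhibition values come from growth of compound-treated mutant yeast normalised to vehicle-treated controls.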
# [6] = NCI Yeast Anticancer Drug Screen. Data for the mlh1 rad18 strain (AID 175); conditions: S. cerevisiae mlh1 rad18 strain growth inhibition; at 50.0 µM; active compounds read high
# Summary of the method: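 A repair-deficient yeast strain is exposed to test compound, and growth is scored relative to vehicle-treated controls.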
Compound,growth inhibition [1],growth inhibition [2],growth inhibition [3],growth inhibition [4],growth inhibition [5],growth inhibition [6]
COc1ccc(CN2COc3c(ccc4ccccc34)C2)cc1,36.1%,22.9%,31.1%,17.4%,12.6%,30.9%
CC(C)NC(=O)/C=C/C(=O)O,-16.1%,-20.4%,-41.2%,-7.4%,-11.2%,-9.1%
CC1C(=O)OC2CC[N+]3(C(=O)C(F)(F)F)CC4OC4(COC(=O)C(C)(O)C1(C)O)C23 (stereo not given),-13.2%,-32%,-12.8%,2.2%,0.65%,-8.9%
Cc1[nH]n(-c2nc(-c3ccccc3)cc(=O)[nH]2)c(=O)c1CCO,-11.8%,-31.5%,-25.9%,10.8%,-7.1%,-13.2%
O=C1c2cc3c(cc2CC12Cc1cc4c(cc1C2=O)CCCC4)CCCC3,-42.1%,-14.2%,-22.3%,-16.8%,-4.25%,-37.1%
CCOC(=O)CN(C=O)C(C)c1ccccc1 (stereo not given),13.1%,18.4%,4.4%,3.7%,33.6%,20.9%
O=C1C=CC(=O)C1N=Nc1ccccc1,43.9%,19.1%,16.9%,18.3%,-3.15%,28.3%
O=c1c2ccccc2c2ccccc2n1C(c1ccccc1)c1ccccc1,-43%,-4.9%,3.25%,-12.6%,-11.5%,-2%
O=C(O)CN(CCCCN(CC(=O)O)CC(=O)O)CC(=O)O,-6.8%,-15.8%,9.3%,-66.5%,16.4%,-21.2%
OC(c1ccccc1)(c1c2ccccc2cc2ccccc12)C1CCC1 (stereo not given),16.8%,20.1%,0.9%,9.75%,13%,-5.65%
CCC1CCC(C(C)(C)C)C(=O)C1 (stereo not given),6.45%,1.75%,2.55%,-11.3%,3.7%,-4%
O=C(O)c1ccc([N+](=O)[O-])c(P(=O)(O)O)c1,-5.95%,-7%,-12.2%,-42.8%,-29.6%,-3.5%
Clc1ncnc2c1cnn2-c1ccccc1,-4.05%,-8.55%,1.05%,-30.9%,-2.55%,-6.1%
COc1cc(C2C3=C(COC3=O)Oc3cc4c(cc32)OCO4)cc(OC)c1OC (stereo not given),-3.15%,24.1%,-8.35%,14.2%,-12.2%,3.5%
CC1(N)CCC(C(C)(C)N)CC1 (stereo not given),28.1%,-8.75%,10.8%,-30.3%,2.35%,8.8%
O=C(c1ccccc1)C1Nc2ccc(Cl)cc2C2C=CCC12 (stereo not given),-1.2%,-7.75%,6.4%,-7.95%,-0.35%,14.8%
C1CSCC2(COC2)CSCCSCC2(COC2)CS1,-23.1%,-13.4%,-18.9%,-3.05%,-7.35%,-18.6%
Cc1c(-c2ccccc2)c(=O)oc2cc(O)ccc12,-12.4%,13%,9.3%,-49.2%,17.5%,11.2%
CC(=O)Cn1c(=O)oc2ccccc2c1=O,22.6%,-9%,-10.7%,49.5%,17.9%,10.1%
O=c1[nH]c2c([N+](=O)[O-])cc(Cl)cc2nc1/C=C(\O)c1ccncc1,42.5%,8.75%,42.6%,9.45%,18.3%,51.4%

Compound,growth inhibition [1],growth inhibition [2],growth inhibition [3],growth inhibition [4],growth inhibition [5],growth inhibition [6]
Cc1ccc(C(=O)OC2C(OC(=O)Nc3ccccc3)OC(COC(=O)c3ccccc3)C2OC(=O)c2ccccc2)cc1 (stereo not given),1.95%,10.1%,9.45%,13.8%,-12.4%,30%
CCO/C=C(/C#N)C(=O)OCC,-6.8%,-11.9%,-20.3%,-27.6%,-14.3%,0.85%
CC(C)=C(Cl)c1c(C)cc(C)c(CC(N)=O)c1C,-14.1%,-3.75%,-8.15%,-27.2%,-9.95%,10.1%
CC1(C(Cl)(Cl)Cl)C=C/C(=N\O)C(Cl)=C1 (stereo not given),-2.3%,-10.7%,-1.9%,4.95%,-8.9%,-7.75%
CN1c2ccc(C3N(C(=O)C(F)(F)F)C=CN3C(=O)C(F)(F)F)cc2Sc2cc(C3N(C(=O)C(F)(F)F)C=CN3C(=O)C(F)(F)F)ccc21,-3.65%,1.15%,-2%,-6.9%,1.05%,19.9%
Cc1cc(NN)c2cc3c(cc2n1)OCO3,12.4%,-2.6%,5.05%,-46%,-5.7%,24.1%
O=NNc1ccc(Sc2ccccc2)cn1,6.8%,-9.2%,-3.75%,-8.55%,-31.6%,10.6%
CN1CCCC2[C@@H]3CCC4=C(O)C(=O)CC[C@]4(C)C3CC[C@@]21C (stereo not given in full),9.05%,-6.05%,-4%,22.1%,0.85%,18.4%
CCOC(=O)C12CC(COc3ccc([N+](=O)[O-])cc3)ON1OC(COc1ccc([N+](=O)[O-])cc1)C2 (stereo not given),23.9%,7.8%,17.2%,2.4%,-3.85%,28.1%
Clc1ccc(N[P+](c2ccccc2)(c2ccccc2)c2ccccc2)cc1.[Cl][Fe]([Cl])([Cl])[Cl],39.3%,12%,45.4%,5%,5.8%,17.8%
CC(CC#N)NC(=O)C1CCC(N)=N1 (stereo not given),-14.3%,-18.2%,-8.95%,1.4%,-7.35%,-9.9%
CCCCOc1ccc(Br)cc1,12.3%,5.4%,7.6%,8.1%,3.1%,-15.1%
O=C(NC(Cc1ccc(O)cc1)C(=O)O)SCc1ccccc1 (stereo not given),-25.6%,21%,22.9%,-52.5%,22.9%,-12%
C=C1C(=O)OC2(C)CCC1CC1OC1(C)CCC=C(C)CCC2O (stereo not given),3.7%,-39.1%,17.4%,8%,-17.7%,-39.5%
CCN(CC)Cc1cc(Nc2c3ccc([N+](=O)[O-])cc3nc3ccc(OC)cc23)ccc1O,83.3% (active),60.4%,56%,54.5%,53.9%,65.3%
c1cc(C2CCCCC2)ccc1C1CCCCC1,-7.4%,-19.1%,-20.6%,-58.1%,-16.1%,-3.9%
CCCC(C)(O)C(C)(C)C (stereo not given),6.85%,8.65%,8%,11.7%,28.8%,-2.15%
COC1OC2COC(C)(c3ccccc3)OC2C(O)C1[NH-].COC1OC2COC(C)(c3ccccc3)OC2C(O)C1[NH-].[Cl][Pt+2][Cl] (stereo not given),-0.25%,-2.7%,-7.8%,-25.3%,-3.05%,35.4%
CC(C)C(=O)Nc1ccccc1,2.9%,-11.9%,2.7%,-25.6%,-13.6%,15.6%
C[C@H]1CCC2C(OC(=O)[C@@H]2CN(C)C)[C@]2(C)C(=O)C=CC12O (stereo not given in full),-24.5%,-31.4%,-10.3%,17.4%,-6.95%,-36%
